The text below walks through data of ChEMBL document CHEMBL1961873, “Compounds: GSK PKIS; Assays: Nanosyn kinase panel” (2012).

Assay [1] addresses T1, Ephrin type-B receptor 2 (Homo sapiens) (UniProt P29323).
T1 sequence (whole entry): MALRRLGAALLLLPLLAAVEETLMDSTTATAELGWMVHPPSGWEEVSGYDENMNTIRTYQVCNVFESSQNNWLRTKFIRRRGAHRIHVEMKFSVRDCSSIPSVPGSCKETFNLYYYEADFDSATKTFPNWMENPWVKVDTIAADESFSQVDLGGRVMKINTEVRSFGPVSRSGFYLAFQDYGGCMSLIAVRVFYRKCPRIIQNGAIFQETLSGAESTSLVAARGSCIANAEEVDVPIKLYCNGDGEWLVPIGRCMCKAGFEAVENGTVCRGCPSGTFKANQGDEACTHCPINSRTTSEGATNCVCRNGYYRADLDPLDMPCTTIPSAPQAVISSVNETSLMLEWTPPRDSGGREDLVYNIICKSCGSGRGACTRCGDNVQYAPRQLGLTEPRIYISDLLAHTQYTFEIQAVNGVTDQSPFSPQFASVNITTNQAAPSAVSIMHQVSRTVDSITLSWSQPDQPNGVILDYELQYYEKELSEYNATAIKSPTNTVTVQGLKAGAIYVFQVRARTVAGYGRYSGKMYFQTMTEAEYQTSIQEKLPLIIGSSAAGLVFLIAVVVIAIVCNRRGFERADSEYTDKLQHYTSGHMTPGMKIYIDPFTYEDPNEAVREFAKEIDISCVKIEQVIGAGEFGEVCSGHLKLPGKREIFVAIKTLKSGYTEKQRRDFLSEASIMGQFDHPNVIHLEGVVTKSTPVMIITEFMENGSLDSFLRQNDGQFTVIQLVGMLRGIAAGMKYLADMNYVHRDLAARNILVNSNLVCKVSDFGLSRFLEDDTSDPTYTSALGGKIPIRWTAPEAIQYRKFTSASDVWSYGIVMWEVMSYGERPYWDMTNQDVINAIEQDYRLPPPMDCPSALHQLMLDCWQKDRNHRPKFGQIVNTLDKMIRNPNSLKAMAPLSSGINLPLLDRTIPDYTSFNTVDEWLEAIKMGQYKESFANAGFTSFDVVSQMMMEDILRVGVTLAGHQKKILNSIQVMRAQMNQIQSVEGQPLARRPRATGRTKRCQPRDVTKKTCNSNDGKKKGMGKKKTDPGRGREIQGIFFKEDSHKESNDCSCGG
Particulars: at 1 µM.

For assay [2], the target named is T2, Ephrin type-B receptor 3 (Homo sapiens) (UniProt P54753).
T2 sequence (whole entry): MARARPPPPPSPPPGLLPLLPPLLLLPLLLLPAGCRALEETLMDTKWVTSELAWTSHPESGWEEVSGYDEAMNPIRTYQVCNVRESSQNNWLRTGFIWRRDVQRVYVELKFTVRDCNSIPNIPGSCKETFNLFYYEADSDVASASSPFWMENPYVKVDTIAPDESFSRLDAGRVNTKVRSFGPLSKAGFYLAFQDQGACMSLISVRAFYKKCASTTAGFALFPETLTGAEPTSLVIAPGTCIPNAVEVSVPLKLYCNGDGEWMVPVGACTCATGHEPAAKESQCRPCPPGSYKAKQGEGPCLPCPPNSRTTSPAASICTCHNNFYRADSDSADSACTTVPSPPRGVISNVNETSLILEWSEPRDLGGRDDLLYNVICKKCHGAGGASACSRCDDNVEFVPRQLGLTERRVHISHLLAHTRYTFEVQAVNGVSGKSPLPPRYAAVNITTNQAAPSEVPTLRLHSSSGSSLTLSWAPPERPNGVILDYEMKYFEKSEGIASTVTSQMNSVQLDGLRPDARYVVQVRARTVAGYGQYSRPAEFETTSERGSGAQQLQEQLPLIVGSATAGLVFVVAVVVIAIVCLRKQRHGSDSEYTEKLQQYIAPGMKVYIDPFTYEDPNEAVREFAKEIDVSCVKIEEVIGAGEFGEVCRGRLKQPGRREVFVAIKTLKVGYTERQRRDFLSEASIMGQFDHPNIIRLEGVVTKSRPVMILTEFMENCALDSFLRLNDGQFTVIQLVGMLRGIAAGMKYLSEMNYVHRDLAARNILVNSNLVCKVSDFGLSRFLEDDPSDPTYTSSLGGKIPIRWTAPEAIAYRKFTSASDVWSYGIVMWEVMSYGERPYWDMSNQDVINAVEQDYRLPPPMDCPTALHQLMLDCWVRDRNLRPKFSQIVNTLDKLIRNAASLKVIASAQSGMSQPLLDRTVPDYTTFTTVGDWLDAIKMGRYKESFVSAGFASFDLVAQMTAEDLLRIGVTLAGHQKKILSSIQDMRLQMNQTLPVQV
Conditions: at 0.1 µM.

In assay [3] the target is T2, Ephrin type-B receptor 3 (Homo sapiens). Conditions: at 1 µM.
Assay [4] concerns the target T3, Ephrin type-B receptor 4 (Homo sapiens) (UniProt P54760).
T3 sequence (whole entry): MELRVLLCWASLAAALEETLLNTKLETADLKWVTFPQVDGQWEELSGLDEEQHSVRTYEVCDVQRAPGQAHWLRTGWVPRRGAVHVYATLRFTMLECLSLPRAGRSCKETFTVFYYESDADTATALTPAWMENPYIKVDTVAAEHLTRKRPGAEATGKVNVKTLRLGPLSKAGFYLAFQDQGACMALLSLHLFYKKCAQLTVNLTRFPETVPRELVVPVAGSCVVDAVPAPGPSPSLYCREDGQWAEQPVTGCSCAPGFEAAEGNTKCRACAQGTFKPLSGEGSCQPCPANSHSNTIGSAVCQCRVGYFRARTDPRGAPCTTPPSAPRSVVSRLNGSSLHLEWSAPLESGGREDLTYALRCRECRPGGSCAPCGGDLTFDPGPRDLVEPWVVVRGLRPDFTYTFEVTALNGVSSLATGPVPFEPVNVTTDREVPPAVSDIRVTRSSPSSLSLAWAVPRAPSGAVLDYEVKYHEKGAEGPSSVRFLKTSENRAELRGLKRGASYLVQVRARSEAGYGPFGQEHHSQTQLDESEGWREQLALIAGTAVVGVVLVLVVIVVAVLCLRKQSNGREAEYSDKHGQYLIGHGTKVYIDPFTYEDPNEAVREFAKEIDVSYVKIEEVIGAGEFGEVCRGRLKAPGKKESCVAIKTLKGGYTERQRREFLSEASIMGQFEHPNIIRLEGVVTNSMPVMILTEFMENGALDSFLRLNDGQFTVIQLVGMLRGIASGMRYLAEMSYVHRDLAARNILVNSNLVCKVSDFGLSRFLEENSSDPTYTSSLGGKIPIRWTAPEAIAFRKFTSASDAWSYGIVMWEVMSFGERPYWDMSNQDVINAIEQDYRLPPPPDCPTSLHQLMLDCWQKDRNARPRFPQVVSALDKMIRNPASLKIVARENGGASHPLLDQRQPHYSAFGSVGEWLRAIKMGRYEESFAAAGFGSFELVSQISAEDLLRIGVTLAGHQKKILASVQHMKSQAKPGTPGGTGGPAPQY
Conditions: at 0.1 µM.

Assay [5] has as its target T3, Ephrin type-B receptor 4 (Homo sapiens). Conditions: at 1 µM.
In assay [6] the target is Receptor tyrosine-protein kinase erbB-2 (Homo sapiens) (UniProt P04626). Conditions: at 0.1 µM.
The target is the same in assay [7]. Conditions: at 1 µM.
Assay [8] addresses Receptor tyrosine-protein kinase erbB-4 (Homo sapiens) (UniProt Q15303). Conditions: at 0.1 µM.
For assay [9] the target is unchanged. Conditions: at 1 µM.
The target of assay [10] is Tyrosine-protein kinase Fer (Homo sapiens) (UniProt P16591). Particulars: at 0.1 µM.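 Note: reported figures are averaged percent inhibition of FER.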
Tyrosine-protein kinase Fer (Homo sapiens), sequence (P16591 whole entry, looked up): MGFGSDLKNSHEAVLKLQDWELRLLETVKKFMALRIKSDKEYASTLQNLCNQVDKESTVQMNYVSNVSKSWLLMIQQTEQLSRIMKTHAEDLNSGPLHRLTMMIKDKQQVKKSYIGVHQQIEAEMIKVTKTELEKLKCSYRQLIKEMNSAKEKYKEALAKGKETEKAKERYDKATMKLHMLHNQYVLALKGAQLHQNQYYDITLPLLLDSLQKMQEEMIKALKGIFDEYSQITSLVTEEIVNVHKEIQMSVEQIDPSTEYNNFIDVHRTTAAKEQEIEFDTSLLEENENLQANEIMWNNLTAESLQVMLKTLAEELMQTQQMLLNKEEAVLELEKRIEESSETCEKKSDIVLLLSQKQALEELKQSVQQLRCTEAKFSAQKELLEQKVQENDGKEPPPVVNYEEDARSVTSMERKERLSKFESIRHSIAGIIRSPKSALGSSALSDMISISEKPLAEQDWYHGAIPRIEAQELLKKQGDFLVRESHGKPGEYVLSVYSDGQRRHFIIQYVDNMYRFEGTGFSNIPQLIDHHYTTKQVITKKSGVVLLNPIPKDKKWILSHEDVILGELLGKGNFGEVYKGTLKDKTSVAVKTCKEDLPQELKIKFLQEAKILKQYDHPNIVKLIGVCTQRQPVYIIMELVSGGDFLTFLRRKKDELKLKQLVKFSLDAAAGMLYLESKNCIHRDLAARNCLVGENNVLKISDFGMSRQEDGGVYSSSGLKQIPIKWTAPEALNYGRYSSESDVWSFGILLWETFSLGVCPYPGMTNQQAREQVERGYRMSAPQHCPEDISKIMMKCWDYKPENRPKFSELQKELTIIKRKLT

Receptor tyrosine-protein kinase erbB-2 (Homo sapiens), sequence (P04626 whole entry): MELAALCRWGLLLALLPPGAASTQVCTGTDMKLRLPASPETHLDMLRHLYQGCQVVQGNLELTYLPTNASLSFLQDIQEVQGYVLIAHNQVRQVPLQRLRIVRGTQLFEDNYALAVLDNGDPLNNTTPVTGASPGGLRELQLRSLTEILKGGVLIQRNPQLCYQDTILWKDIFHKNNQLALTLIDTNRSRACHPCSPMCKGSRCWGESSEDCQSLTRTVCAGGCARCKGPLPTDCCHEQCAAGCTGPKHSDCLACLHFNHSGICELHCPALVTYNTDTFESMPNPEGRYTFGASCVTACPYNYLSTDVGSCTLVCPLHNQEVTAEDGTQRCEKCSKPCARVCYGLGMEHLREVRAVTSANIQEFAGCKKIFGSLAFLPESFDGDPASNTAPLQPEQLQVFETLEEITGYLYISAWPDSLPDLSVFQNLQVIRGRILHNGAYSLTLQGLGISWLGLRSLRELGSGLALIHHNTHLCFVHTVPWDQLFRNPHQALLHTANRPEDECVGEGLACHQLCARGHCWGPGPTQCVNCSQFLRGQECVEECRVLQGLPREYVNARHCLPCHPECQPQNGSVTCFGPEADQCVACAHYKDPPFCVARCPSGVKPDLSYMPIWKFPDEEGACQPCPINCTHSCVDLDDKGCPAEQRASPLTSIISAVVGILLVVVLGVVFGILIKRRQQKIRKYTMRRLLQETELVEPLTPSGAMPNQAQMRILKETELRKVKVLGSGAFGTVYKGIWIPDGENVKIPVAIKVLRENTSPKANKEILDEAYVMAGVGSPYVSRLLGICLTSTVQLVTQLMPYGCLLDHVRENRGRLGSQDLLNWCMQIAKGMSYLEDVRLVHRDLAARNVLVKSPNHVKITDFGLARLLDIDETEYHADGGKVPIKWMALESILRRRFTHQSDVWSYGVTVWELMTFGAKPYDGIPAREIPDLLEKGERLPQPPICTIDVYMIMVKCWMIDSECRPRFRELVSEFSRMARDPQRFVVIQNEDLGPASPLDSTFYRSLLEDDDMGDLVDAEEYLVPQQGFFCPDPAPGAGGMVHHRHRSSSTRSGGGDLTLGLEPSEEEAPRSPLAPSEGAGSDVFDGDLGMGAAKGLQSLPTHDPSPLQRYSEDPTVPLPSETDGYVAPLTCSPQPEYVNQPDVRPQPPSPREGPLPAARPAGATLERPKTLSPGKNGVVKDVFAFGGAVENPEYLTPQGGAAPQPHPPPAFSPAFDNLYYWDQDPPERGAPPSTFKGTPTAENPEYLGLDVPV
Receptor tyrosine-protein kinase erbB-4 (Homo sapiens), sequence (Q15303 whole entry): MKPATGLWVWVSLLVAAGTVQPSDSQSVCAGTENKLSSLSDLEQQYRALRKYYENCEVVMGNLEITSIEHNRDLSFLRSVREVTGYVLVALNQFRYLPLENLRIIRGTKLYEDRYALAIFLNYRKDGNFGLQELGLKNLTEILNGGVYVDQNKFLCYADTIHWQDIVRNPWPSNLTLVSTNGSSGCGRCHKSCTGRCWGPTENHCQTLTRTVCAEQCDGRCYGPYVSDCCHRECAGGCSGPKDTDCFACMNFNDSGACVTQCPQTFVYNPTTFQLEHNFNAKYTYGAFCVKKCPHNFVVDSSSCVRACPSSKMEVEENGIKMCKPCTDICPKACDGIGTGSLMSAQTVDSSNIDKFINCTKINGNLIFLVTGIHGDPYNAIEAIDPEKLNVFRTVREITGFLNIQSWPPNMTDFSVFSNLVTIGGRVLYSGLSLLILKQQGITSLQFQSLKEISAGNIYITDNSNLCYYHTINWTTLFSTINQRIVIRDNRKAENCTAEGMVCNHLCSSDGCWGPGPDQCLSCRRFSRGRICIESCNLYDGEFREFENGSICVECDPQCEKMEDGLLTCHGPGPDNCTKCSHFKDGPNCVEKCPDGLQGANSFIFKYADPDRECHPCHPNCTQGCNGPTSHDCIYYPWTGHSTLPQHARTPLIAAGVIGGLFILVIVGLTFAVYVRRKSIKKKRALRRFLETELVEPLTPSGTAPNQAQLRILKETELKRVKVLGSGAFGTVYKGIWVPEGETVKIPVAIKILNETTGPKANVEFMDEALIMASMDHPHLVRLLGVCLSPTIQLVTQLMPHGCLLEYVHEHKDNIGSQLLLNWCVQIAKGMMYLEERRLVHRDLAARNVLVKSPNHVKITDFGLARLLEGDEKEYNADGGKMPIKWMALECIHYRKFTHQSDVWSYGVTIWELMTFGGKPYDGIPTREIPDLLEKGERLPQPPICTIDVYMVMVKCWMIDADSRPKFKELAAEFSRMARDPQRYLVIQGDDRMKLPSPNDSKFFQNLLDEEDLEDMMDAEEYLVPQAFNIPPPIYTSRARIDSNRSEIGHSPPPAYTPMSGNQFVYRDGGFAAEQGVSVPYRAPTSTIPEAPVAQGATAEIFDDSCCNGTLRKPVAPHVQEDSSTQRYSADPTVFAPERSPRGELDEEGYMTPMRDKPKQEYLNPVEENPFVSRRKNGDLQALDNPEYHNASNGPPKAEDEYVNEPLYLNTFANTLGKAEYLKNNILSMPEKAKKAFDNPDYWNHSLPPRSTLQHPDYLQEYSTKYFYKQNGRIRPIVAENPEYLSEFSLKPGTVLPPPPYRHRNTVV

Take `N#Cc1cccc(Nc2nccc(-c3cnn4ncccc34)n2)c1`: the inhibition – broadly, the relative decrease from the control value, in per cent – in [1] was determined as 46.2%; in assay [2] it was 4.19%; in [3], 3.9%; in [4], 5.63%; in assay [5] it was 22.5%; in [6], 1.23%. For the same compound, the inhibition came to 5.3% in assay [7], 8.57% in assay [8], 19.1% in assay [9] and 9.92% in assay [10].

As to `C[C@@H](Oc1cc(-n2cnc3ccc(OC[C@@H](O)CO)cc32)sc1C(N)=O)c1ccccc1Cl`, the inhibition was -2.42% in [1]; -1.05% in [2]; -0.83% in assay [3]; -3.41% in assay [4]; -0.4% in assay [5]; 0% in assay [6]. Moreover, the inhibition in assay [7] was 0.61%; in assay [8], -3.03%; in [9], -1.55%; in assay [10] it was -1.75%.

In the case of `CN(c1ccc(NC(=O)Nc2ccc(OC(F)(F)F)cc2)cc1)c1ccnc(Nc2cccc(S(N)(=O)=O)c2)n1`, the inhibition in assay [1] was 54.8%; in [2], 3.87%; in assay [3], 8.25%; in assay [4], 1.79%; in [5] it was 30.7%; in assay [6], 2.39%. For the same compound, the inhibition came out at 4.23% in assay [7], 7.13% in assay [8], 14.5% in assay [9] and 12.6% in assay [10].

Consider `NC(=O)c1sc(-n2cnc3ccccc32)cc1OCc1ccccc1Br`, for which the inhibition in [1] was found to be 10.9%; in [2], 4.52%; in assay [3] it was 6.83%; in assay [4], 1.58%; in assay [5] it was 3.37%; in assay [6] it was 0.61%. Also, the inhibition was 3.64% in assay [7], 3.34% in [8], 9.23% in assay [9] and -0.27% in [10].

`COc1ccc2ncnc(Nc3ccc(OCc4ccccc4)cc3)c2c1`: the inhibition in assay [1] came out at 6.18%; in assay [2], 4.29%; in assay [3] it was 1.66%; in assay [4], 2.58%; in assay [5], 0.41%; in assay [6] it was 1.73%. The inhibition in assay [7] is 30.9%; in assay [8], 56.2%; in assay [9], 85.1%; in assay [10] it was -1.28%.

As for `COC(=O)Nc1nc2cc(Oc3ccc(NC(=O)Nc4cccc(Br)c4)cc3)ccc2[nH]1`, the inhibition was 80.4% in assay [1]; 5.42% in assay [2]; 7.66% in assay [3]; 9.97% in [4]; 26% in assay [5]; 3.03% in [6]. Moreover, the inhibition in [7] was 0.8%; in [8], 7.14%; in [9], 11.2%; in assay [10], 2.5%.

For the compound `COc1cccc(-n2ncc3c(N/N=C/c4ccc(S(C)(=O)=O)cc4)ncnc32)c1`, the inhibition is 11.5% in assay [1]; -0.24% in assay [2]; -2.08% in [3]; -0.79% in assay [4]; 6.93% in assay [5]; 2.7% in assay [6]. Besides, the inhibition in assay [7] amounted to 3.96%; in assay [8], 7.91%; in [9], 7.9%; in assay [10] it was 1.13%.

With `Cc1cc(-c2ccccn2)cc(C)c1/C=C/c1cncc(-c2nn[nH]n2)c1`, the inhibition is 12.8% in [1]; 2.22% in assay [2]; 4.35% in assay [3]; 1.86% in assay [4]; 4.98% in assay [5]; -0.2% in assay [6]. For the same compound, the inhibition in assay [7] is 8.13%; in [8], 8.8%; in assay [9], 21.3%; in assay [10], -0.04%.

As for `OCc1ccc(-c2nc(-c3ccccn3)c(-c3ccc4c(c3)OCO4)[nH]2)cc1`, the inhibition in assay [1] came to 11.4%; in [2], 5.72%; in assay [3], 3.87%; in [4], 4.58%; in [5], 4.09%; in assay [6], 0.45%. Besides, the inhibition in assay [7] is -3.06%; in [8], 11.6%; in assay [9] it was 12.7%; in assay [10], 2.2%.
